Laboratory results reported in PubChem BioAssay AID1076 (NMMLSC, 2008).
Calls of active or inactive are those of the source.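 The calls were made as follows: active = cell event count below 40, meaning activity score above 60 where score is 100 minus count; inactive = the rest.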

Assay: LNCaP cell loss by flow event count, confirmation, cytotoxicity control for prostate differentiation activator project, single point (AID 1076);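 also: counts scatter-gated live cells after medium removal discards detached dead cells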
Details: flow cytometry event count, 4 d, stronger effect = lower value

Q: For COc1ccc(CN2C(=O)C(O)(CC(=O)c3c(C)n[nH]c3C)c3ccccc32)cc1OC (stereo unspecified), which cell event count (at 100 µM) is on record?
A: The cell event count was 284 (inactive).

Q: And the cell event count (event count, at 10 µM)?
A: The cell event count was 248.

Q: Which results are given for CC(C)n1c(=S)[nH]c2c1c(=O)[nH]c(=O)n2C?
A: cell event count (at 100 µM): 221 (inactive); cell event count (event count, at 10 µM): 146

Q: What does the source list for CC(=O)Nc1cc(C(=O)N2CCOCC2)ccc1S(=O)(=O)c1ccc(C)cc1?
A: cell event count (at 100 µM): 272 (inactive); cell event count (event count, at 10 µM): 300

Q: For Cc1cc(NC(=O)CSc2nnc(C3CC3)n2C)no1, which cell event count (at 100 µM) is on record?
A: The cell event count was 198 (inactive).

Q: What about the cell event count (event count, at 10 µM) of the same compound?
A: Its cell event count is 100.

Q: For COc1cc(C(=O)NCc2nnc(SCC(=O)NCc3ccccc3)o2)cc(OC)c1OC, which cell event count (at 100 µM) is on record?
A: The cell event count was 104 (inactive).

Q: And the cell event count (event count, at 10 µM)?
A: The cell event count was 134.

Q: Which cell event count (at 100 µM) does the source give for Cc1cc(N2CCC(N(C)C3CCCC3)CC2)nc2cc(O)ccc12 here?
A: Its cell event count is 26 (inactive).

Q: What about the cell event count (event count, at 10 µM) of the same compound?
A: Its cell event count is 196.

Q: With Cc1nn(Cc2ccc(F)cc2)c(C)c1NC(=O)c1cc(-c2ccc3c(c2)OCO3)on1 as the compound, how does the cell event count (at 100 µM) read?
A: The cell event count was 105 (inactive).

Q: What about the cell event count (event count, at 10 µM) of the same compound?
A: Its cell event count is 276.

Q: What does the source list for Cc1cc(O)c(-c2cc(C(=O)Nc3ccc(S(=O)(=O)N4CCOCC4)cc3)[nH]n2)cc1C?
A: cell event count (at 100 µM): 36 (inactive); cell event count (event count, at 10 µM): 86

Q: With CCN(CCNC(=O)C1CCN(Cc2nc(-c3cccc(Cl)c3)oc2C)CC1)c1ccccc1 as the compound, how does the cell event count (at 100 µM) read?
A: Its cell event count is 3 (active).

Q: And the cell event count (event count, at 10 µM)?
A: The cell event count was 83.

Q: What does the source list for CC1CCCCN1CCNC(=O)c1ccc2c(=O)n(CCc3ccccc3)c(=O)[nH]c2c1 (stereo unspecified)?
A: cell event count (at 100 µM): 168 (inactive); cell event count (event count, at 10 µM): 184

Q: For COc1ccc(Cl)cc1N1CCN(CCNC(=O)Nc2ccccc2C)CC1, which cell event count (at 100 µM) is on record?
A: Its cell event count is 6 (inactive).

Q: What about the cell event count (event count, at 10 µM) of the same compound?
A: The cell event count was 506.

Q: For Cc1nnc(NCc2n[nH]c(=O)c3ccccc23)c2ccccc12, which cell event count (at 100 µM) is on record?
A: The cell event count was 47 (inactive).

Q: What about the cell event count (event count, at 10 µM) of the same compound?
A: The cell event count was 219.

Q: What does the source list for Cc1ccc(-n2nc3cc(Cl)c(NC(=O)c4ccco4)cc3n2)cc1?
A: cell event count (at 100 µM): 333 (inactive); cell event count (event count, at 10 µM): 236

Q: Which cell event count (at 100 µM) does the source give for Cc1sc(CO)c(Sc2ccccc2)c1C(=O)O here?
A: The cell event count was 324 (inactive).

Q: And the cell event count (event count, at 10 µM)?
A: Its cell event count is 240.

Q: With CC(C)(C)C1CCc2onc(C(=O)Nc3cnn(Cc4ccc(F)cc4)c3)c2C1 (stereo unspecified) as the compound, how does the cell event count (at 100 µM) read?
A: The cell event count was 66 (inactive).

Q: What about the cell event count (event count, at 10 µM) of the same compound?
A: The cell event count was 242.

Q: With CCn1c(SCC(=O)Nc2ccccc2F)nc2c(c1=O)SC(C)C2 (stereo unspecified) as the compound, how does the cell event count (at 100 µM) read?
A: Its cell event count is 75 (inactive).

Q: What about the cell event count (event count, at 10 µM) of the same compound?
A: Its cell event count is 70.5.

Q: Which results are given for COc1ccc(CCNC(=O)C2CCN(Cc3nc(-c4ccccc4C)oc3C)CC2)cc1OC?
A: cell event count (at 100 µM): 1 (inactive); cell event count (event count, at 10 µM): 188

Q: What does the source list for Cc1ccccc1-c1nc(CN2CCC(C(=O)NCCC3=CCCCC3)CC2)c(C)o1?
A: cell event count (at 100 µM): 11 (inactive); cell event count (event count, at 10 µM): 93.5

Q: What does the source list for CCN(CC)CCNC(=O)c1nn(-c2ccc(C)cc2)c(=O)c2c1c1ccccc1n2C?
A: cell event count (at 100 µM): 18 (inactive); cell event count (event count, at 10 µM): 136

Q: Which cell event count (at 100 µM) does the source give for COc1ccc(C(CC(=O)O)NC(=O)Cc2ccccc2)cc1 (stereo unspecified) here?
A: Its cell event count is 186 (inactive).

Q: And the cell event count (event count, at 10 µM)?
A: The cell event count was 66.5.

Q: What does the source list for Cc1ccc(C2=Nc3ccccc3NC(C)(c3ccc(C)o3)C2)o1 (stereo unspecified)?
A: cell event count (at 100 µM): 324 (inactive); cell event count (event count, at 10 µM): 120

Q: What does the source list for Cc1ccccc1CN1CCN(CC(=O)NCCCN2CCN(c3ccc(F)cc3)CC2)C1=O?
A: cell event count (at 100 µM): 241 (inactive); cell event count (event count, at 10 µM): 195

Q: For O=S1(=O)C=C(Sc2nc3ccccc3s2)c2ccccc21, which cell event count (at 100 µM) is on record?
A: Its cell event count is 39 (active).

Q: What about the cell event count (event count, at 10 µM) of the same compound?
A: Its cell event count is 44.

Q: For CCSc1nnc(Cn2c(=O)sc3ccccc32)n1-c1ccccc1C, which cell event count (at 100 µM) is on record?
A: The cell event count was 249 (inactive).

Q: What about the cell event count (event count, at 10 µM) of the same compound?
A: Its cell event count is 171.

Q: What does the source list for CCOC(=O)C1=C(C)N=c2s/c(=C\c3ccncc3)c(=O)n2C1c1ccc2c(c1)OCO2 (stereo unspecified)?
A: cell event count (at 100 µM): 17 (inactive); cell event count (event count, at 10 µM): 272

Q: Which cell event count (at 100 µM) does the source give for CCc1ccc(-c2nc(CN3CCC(C(=O)NCc4ccc(F)cc4)CC3)c(C)o2)cc1 here?
A: The cell event count was 1 (active).

Q: And the cell event count (event count, at 10 µM)?
A: Its cell event count is 62.5.

Q: Which results are given for CCOC(=O)N1CCC(NC(=O)c2cc3c(-c4ccc(OC)c(OC)c4)nn(C)c3s2)CC1?
A: cell event count (at 100 µM): 151 (inactive); cell event count (event count, at 10 µM): 398

Q: Which results are given for COc1ccc(CCN2CCC(Nc3nc4ccccc4n3Cc3ccc(F)cc3)CC2)cc1?
A: cell event count (at 100 µM): 11 (inactive); cell event count (event count, at 10 µM): 728

Q: Which cell event count (at 100 µM) does the source give for Cc1cccc(-c2nc(CN3CCCC(C(=O)NC4CCCC4)C3)c(C)o2)c1 (stereo unspecified) here?
A: The cell event count was 29 (inactive).

Q: What about the cell event count (event count, at 10 µM) of the same compound?
A: The cell event count was 328.

Q: Which results are given for COC(=O)CN1CCN(C(=O)c2ccc(F)cc2)c2ccccc2C1?
A: cell event count (at 100 µM): 112 (inactive); cell event count (event count, at 10 µM): 157

Q: Which results are given for O=C(C1CCN(S(=O)(=O)c2cccc3nsnc23)CC1)N1CC=C(c2ccccc2)CC1?
A: cell event count (at 100 µM): 27 (inactive); cell event count (event count, at 10 µM): 258

Q: For Cc1oc(-c2cccc(Cl)c2)nc1CN1CCC(C(=O)NCCCN2CCCC2=O)CC1, which cell event count (at 100 µM) is on record?
A: Its cell event count is 166 (inactive).

Q: What about the cell event count (event count, at 10 µM) of the same compound?
A: The cell event count was 190.

Q: What does the source list for CCc1ccc(-c2nc(CN3CCC(C(=O)NCc4ccco4)CC3)c(C)o2)cc1?
A: cell event count (at 100 µM): 25 (inactive); cell event count (event count, at 10 µM): 172

Q: Which cell event count (at 100 µM) does the source give for CCOc1ccc(NC(=O)COc2nsnc2N2CCCCC2)cc1 here?
A: The cell event count was 23 (active).

Q: And the cell event count (event count, at 10 µM)?
A: The cell event count was 63.5.

Q: For CCCCOC(=O)Nc1cc(C(=O)OC)ccc1C(=O)OC, which cell event count (at 100 µM) is on record?
A: The cell event count was 143 (inactive).

Q: And the cell event count (event count, at 10 µM)?
A: Its cell event count is 206.

Q: What does the source list for CCCCOC(=O)CSc1nc2c(cc1C#N)C(=O)CC(C)(C)C2?
A: cell event count (at 100 µM): 203 (inactive); cell event count (event count, at 10 µM): 194

Q: For Cc1ccccc1-c1nc(CN2CCCC(C(=O)NCc3cccnc3)C2)c(C)o1 (stereo unspecified), which cell event count (at 100 µM) is on record?
A: Its cell event count is 124 (inactive).

Q: What about the cell event count (event count, at 10 µM) of the same compound?
A: Its cell event count is 135.

Q: For Cc1ccc2c(c1)c1c(n2CC(O)Cn2c(C)nc3ccccc32)/C(=N\O)CCC1 (stereo unspecified), which cell event count (at 100 µM) is on record?
A: Its cell event count is 16 (inactive).

Q: What about the cell event count (event count, at 10 µM) of the same compound?
A: Its cell event count is 454.
